Results on five molecules are retold here after PubChem BioAssay.

“And” between values parts separate entries of the source, which are not always exact repeats. Equal values may be shown once. Records with an inconclusive call do not appear. For part of these data: Potency and affinity values are given separately. The source made the active and inactive calls. Rule as the data show it, unless noted: active = parasite load remaining mostly below about 12% (no sharp cut-off); inactive = mostly above about 10%.

Assay [1] deals with ATP-dependent translocase ABCB1 (Homo sapiens) (UniProt P08183). Description: P-glycoprotein substrate transport blockade – cell-based (AID 377; in the data active = fluorescence slope change above about 50%). The note with it: MDR1-expressing cells, fluorescent substrate accumulation slope; stronger effect = higher value; concentration not given here.
ATP-dependent translocase ABCB1 (Homo sapiens), sequence (P08183 whole entry, looked up): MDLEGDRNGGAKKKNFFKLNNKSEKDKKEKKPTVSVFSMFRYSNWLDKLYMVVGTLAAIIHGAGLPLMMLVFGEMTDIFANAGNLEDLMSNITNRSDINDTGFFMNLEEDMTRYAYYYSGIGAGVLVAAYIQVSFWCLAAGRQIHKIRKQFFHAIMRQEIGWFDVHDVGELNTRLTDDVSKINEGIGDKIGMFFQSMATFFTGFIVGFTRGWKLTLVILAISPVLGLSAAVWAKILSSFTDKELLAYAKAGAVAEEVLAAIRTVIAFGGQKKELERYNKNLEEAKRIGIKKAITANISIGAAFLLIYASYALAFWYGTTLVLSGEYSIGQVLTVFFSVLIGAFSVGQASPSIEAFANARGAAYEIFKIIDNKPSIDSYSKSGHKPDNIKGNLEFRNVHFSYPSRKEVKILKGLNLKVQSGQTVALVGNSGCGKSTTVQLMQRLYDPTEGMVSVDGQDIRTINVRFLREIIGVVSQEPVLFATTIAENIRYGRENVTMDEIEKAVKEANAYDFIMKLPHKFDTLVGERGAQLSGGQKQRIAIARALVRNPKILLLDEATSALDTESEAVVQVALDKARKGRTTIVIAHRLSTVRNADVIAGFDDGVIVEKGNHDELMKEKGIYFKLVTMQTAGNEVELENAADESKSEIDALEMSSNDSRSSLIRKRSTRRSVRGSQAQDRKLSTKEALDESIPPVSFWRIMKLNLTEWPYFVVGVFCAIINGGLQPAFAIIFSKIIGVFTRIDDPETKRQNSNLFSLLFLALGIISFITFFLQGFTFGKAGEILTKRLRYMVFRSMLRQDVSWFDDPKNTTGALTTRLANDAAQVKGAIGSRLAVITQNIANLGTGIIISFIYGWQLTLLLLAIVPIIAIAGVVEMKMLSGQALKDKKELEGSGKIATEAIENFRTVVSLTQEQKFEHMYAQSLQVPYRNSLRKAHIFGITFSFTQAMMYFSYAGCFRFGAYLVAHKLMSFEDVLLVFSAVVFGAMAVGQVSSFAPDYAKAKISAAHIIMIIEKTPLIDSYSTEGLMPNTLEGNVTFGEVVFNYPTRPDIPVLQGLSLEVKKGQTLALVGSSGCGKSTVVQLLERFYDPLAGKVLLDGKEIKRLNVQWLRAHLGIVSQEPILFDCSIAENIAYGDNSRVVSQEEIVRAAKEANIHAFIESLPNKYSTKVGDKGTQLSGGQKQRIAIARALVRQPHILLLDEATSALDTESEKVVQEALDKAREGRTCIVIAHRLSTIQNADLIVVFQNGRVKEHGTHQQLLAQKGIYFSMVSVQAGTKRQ
The nature of assay [2]: blockers of polyQ-driven CASP3 activation – cell-based (AID 1583). The settings on record: polyglutamine-induced caspase-3 activation, cell assay; stronger effect = higher value;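 tested at 10 µM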.
Assay [3] can be described thus: yeast 75Q aggregation reduction – 75Q-TubU reporter (AID 1593). The note with it: Yeast 75Q polyglutamine aggregation reporter.
Assay [4] in a line: restoration of touch response, mutant HTT neurons – whole organism, C. elegans mechanosensory neurons, N-terminal huntingtin (AID 1599). The settings on record: C. elegans polyQ-huntingtin mechanosensory neurons, stronger effect = higher value.
A short description of assay [5]: blockers of cytochrome c efflux from mitochondria – biochemical, purified mitochondria (AID 1603).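 Also: mouse liver mitochondria challenged with calcium chloride; signal normalized to the plate average as 100%.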 The note with it: stronger effect = lower value.
Assay [6] in a line: polyglutamine aggregate formation blockers (AID 1604). The note with it: polyglutamine-induced protein aggregation inhibition assay; stronger effect = higher value; tested at 2.5 µM.
Assay [7] in a line: glutamate transport activators, MN-1 cells, MN-1 cell line (AID 1612).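 Also: tested at 1 µM final; 0% = mean of DMSO vehicle wells on each plate; positive means more glutamate uptake than control and negative means less.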 The settings on record: MN-1 motor neuron cells, stronger effect = higher value.
Assay [8] in a line: GFP-Q80 aggregate reduction, neuronal-like cells, cell-based, NGF-treated PC12, GFPQ80 (AID 1614).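 Also: lower means fewer inclusions and 0 means no inclusions at all.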 The note with it: PC12 NGF-treated GFP-polyQ80 inclusion reduction.
Assay [9] can be described thus: 75Q-TubH aggregate inhibition, S. cerevisiae, yeast (AID 1616). The settings on record: S. cerevisiae 75Q-TubH polyglutamine aggregation suppression; stronger effect = higher value.
Assay [10] can be described thus: compounds altering viability of human ES cells (AID 493140; call rule not given here;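 also: cells exposed to compounds for four days before counting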). The settings on record: human embryonic stem cell survival screen; stronger effect = higher value.
Assay [11] concerns the target 6-phosphogluconate dehydrogenase, decarboxylating (Homo sapiens) (UniProt P52209). Description: inhibition of human phosphogluconate dehydrogenase – biochemical, recombinant enzyme, NADPH absorbance, primary screen (AID 1159550;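 active = at least 20% inhibition of 6-phosphogluconate dehydrogenase activity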). The settings on record: recombinant 6PGD, NADPH absorbance 341 nm; at 10 µM; stronger effect = higher value.
Assay [12] in a line: EMT-state selective cytotoxicity in co-culture – imaging, PC-3E GFP, TEM4-18 mCherry, primary screen (AID 1345086;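 active = compounds killing one labelled cell type while sparing the other, by normalised counts and ratio limits, not self-fluorescent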;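 as to all read-outs here: cells exposed to compound for 72 h before imaging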;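 as to red/green cell ratio (normalised): normalised mesenchymal count divided by normalised epithelial count so high means epithelial killing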). The settings on record: PC-3E GFP / TEM4-18 mCherry co-culture, imaging cell counts, at 1 µM; for red/green cell ratio (normalised): actives lie on both sides, counts scaled to control wells, 1 = unselective.
Assay [13] is described as follows: MELAS cybrid and Rieske KO viability enhancers – cell-based, MELAS cybrids, Rieske KO mouse fibroblasts, CellTiter-Glo, primary screen (AID 1508586;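 active = mean z-score across replicates of 1.96 or higher in either the MELAS or the Rieske mutant cell line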;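 also: z relative to plate mean and SD of compound and empty wells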). The settings on record: low glucose. For orientation: ATP-based viability assays read luminescence as a measure of living cells.
Assay [14] deals with NAD(+) hydrolase SARM1 (Homo sapiens) (UniProt Q6SZW1). Description: blocking NAD cleavage by SARM1 SAM-TIR – cell lysate, NAD-Glo luminescence (AID 1508614;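 active = compound whose remaining NAD level is above about 45 nM, limit read from the data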;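 also: higher remaining NAD means stronger inhibition of SARM1 NADase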). The settings on record: SAM-TIR HEK293T lysate NADase, at 1 µM, stronger effect = higher value.
NAD(+) hydrolase SARM1 (Homo sapiens), sequence (Q6SZW1 whole entry, looked up, the tested form may be a part): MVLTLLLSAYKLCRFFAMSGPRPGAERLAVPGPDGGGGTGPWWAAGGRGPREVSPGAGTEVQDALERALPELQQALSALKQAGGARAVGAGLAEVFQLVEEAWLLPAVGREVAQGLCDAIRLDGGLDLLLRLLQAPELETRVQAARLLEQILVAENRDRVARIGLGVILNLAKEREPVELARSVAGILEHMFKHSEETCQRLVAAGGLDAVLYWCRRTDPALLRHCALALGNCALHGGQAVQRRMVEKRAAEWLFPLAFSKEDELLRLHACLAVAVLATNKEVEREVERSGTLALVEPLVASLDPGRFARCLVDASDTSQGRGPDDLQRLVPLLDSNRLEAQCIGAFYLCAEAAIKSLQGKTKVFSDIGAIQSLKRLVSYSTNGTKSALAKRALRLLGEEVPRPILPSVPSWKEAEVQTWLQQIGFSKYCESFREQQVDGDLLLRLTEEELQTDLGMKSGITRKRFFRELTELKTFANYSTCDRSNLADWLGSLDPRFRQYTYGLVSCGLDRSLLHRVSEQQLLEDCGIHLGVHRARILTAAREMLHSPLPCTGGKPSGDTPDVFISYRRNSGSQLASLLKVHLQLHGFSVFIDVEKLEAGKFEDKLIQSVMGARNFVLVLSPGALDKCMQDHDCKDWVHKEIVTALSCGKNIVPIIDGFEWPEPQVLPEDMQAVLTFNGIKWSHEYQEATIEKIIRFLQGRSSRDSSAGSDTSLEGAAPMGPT
The target of assay [15] is Mitogen-activated protein kinase 7 (Homo sapiens) (UniProt Q13164). Description: Gal4-ERK5 driven luciferase induction – cell-based, HTS, primary screen (AID 1508626;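 active = luciferase signal above three times the same-plate solvent-only control wells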;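 also: luciferase driven by Gal4-ERK5 fusion binding five Gal4 sites before minimal TATA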). The settings on record: HeLa Gal4-ERK5 transactivation, 18 h, at 5 µM, stronger effect = higher value.
Mitogen-activated protein kinase 7 (Homo sapiens), sequence (Q13164 whole entry, looked up, the tested form may be a part): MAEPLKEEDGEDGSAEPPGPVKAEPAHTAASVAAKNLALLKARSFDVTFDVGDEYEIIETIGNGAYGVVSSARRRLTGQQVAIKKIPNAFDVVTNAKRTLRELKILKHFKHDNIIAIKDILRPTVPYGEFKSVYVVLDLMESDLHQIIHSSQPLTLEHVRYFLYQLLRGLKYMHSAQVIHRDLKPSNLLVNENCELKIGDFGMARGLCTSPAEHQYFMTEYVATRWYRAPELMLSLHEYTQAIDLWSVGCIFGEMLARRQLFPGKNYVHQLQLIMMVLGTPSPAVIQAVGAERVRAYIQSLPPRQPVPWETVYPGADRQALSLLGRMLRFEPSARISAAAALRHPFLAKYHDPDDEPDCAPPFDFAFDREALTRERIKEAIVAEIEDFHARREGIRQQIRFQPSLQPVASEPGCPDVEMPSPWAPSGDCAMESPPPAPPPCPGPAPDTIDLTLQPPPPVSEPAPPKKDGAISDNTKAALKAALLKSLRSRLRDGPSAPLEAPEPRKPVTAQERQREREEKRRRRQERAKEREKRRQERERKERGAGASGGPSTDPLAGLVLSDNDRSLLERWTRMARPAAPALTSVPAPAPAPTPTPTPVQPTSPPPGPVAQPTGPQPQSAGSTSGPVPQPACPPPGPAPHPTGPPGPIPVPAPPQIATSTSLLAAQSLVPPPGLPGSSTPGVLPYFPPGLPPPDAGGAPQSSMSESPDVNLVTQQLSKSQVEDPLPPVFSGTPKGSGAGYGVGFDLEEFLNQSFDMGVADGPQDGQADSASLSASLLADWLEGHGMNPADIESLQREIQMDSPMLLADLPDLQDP
Assay [16] can be described thus: galactose survival enhancers in mitochondrial complex I cybrids – cell-based, galactose medium, ATP luminescence, primary screen (AID 1645843;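 active = z-score of at least 1.8 in each of two replicates, scored against plate mean and spread of sample wells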;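 also: positive z means more ATP and so rescue of galactose-driven cybrid death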). The settings on record: complex I mutant cybrid cells, 72 h, stronger effect = higher value.
A short description of assay [17]: P. berghei load reduction in hepatocytes – cell-based, HepG2, luciferase luminescence, HepG2 viability, primary screen (AID 624349).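 Also: 100% = mean of DMSO negative control wells on the same plate.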 The note with it: P. berghei liver stage in HepG2, luciferase luminescence, concentration not given here; parasite load remaining: stronger effect = lower value; viability: measured here: HepG2 viability without parasites.
A short description of assay [18]: viability loss with induced miR-34 in A549 – imaging, A549 dox-inducible miR-34, nuclei and caspase counts, primary screen (AID 1347080;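 active = compounds whose cell count with miR-34 switched on is under 0.7 times the count with it off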). The settings on record: A549 miR-34 inducible, Hoechst nuclei count, 48 h.
Assay [19] can be described thus: rescue of PC12 cells from polyQ htt toxicity – LDH release (AID 1610). The note with it: PC12 mutant huntingtin toxicity, final LDH at 4 uM, stronger effect = lower value. (In general: LDH leaks from cells whose membrane has failed.)
Where [20] appears, read: measured here: epithelial PC-3E GFP cell survival.
The mark [21] stands for this setting: measured here: mesenchymal TEM4-18 mCherry cell survival.
Setting [22] is: stronger effect = lower value, cell number ratio, induced over uninduced.
The mark [23] stands for this setting: measured here: relative caspase fold change +Dox/-Dox.
The mark [24] stands for this setting: measured here: total cells with miR-34 induction, stronger effect = lower value.
Where [25] appears, read: measured here: total cells without miR-34 induction.

6-phosphogluconate dehydrogenase, decarboxylating (Homo sapiens), sequence (P52209 whole entry, looked up): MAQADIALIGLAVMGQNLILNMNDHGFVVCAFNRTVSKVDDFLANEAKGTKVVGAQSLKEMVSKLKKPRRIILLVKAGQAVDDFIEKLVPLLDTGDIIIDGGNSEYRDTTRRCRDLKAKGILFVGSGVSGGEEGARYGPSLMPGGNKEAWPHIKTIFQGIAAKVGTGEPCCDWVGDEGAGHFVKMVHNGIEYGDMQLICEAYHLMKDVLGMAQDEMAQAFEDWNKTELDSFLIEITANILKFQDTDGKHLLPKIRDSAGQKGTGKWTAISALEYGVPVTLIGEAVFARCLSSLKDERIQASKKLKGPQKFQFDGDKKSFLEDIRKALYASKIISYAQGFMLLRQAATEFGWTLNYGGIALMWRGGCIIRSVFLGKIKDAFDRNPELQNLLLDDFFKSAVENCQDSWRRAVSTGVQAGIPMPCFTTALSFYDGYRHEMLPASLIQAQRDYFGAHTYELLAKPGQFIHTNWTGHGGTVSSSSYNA

Take `CC(C(=O)O)c1cccc(Oc2ccccc2)c1` (stereo not drawn): in assay [1], the fluorescence slope change is 22.2% (inactive). Moreover, the inhibition is -4.11% in assay [2] and 15.8% (inactive) in assay [11]. In [3], this molecule showed a score of 0.02. Also, in assay [4], the rescue above control was 4.41. Moreover, the cytochrome c release ratio in [5] worked out at 0.68. In assay [6], this molecule had an inhibition of aggregation of 72.7%. Further, the glutamate uptake change in [7] was 5.16%. Also, the inclusion score in assay [8] was 2. Also, the aggregation suppression score in assay [9] came out at 0.0306. In assay [10], the survival is 1.75 (inactive). Besides, the red/green cell ratio (normalised) in assay [12] was 0.89 (inactive). Further, the normalised cell number in assay [12] (setting [20]) turned out to be 1.13; in [12] (setting [21]) it was 1. In addition, the z-score in [13] (MELAS cybrid survival, CellTiter-Glo 48 h, stronger effect = higher value) was -0.0579 (inactive) and -0.205 (inactive) and 0.473 (inactive); in assay [13] (Rieske KO mouse fibroblast survival, CellTiter-Glo 72 h), -0.141 and -0.109 and 0.281; in assay [16], 0.865 (inactive). In addition, the remaining NAD in assay [14] was 10 nM (inactive). Also, the luciferase signal in assay [15] was 72 AU (inactive).
Turning to `CC(C)c1nc(N(C)S(C)(=O)=O)nc(-c2ccc(F)cc2)c1/C=C/[C@@H](O)C[C@@H](O)CC(=O)O`, the parasite load remaining in assay [17] was 73.5% (inactive) and 60.1% (inactive). Further, the viability in assay [17] was 86.4% and 101%. For the same molecule, the inhibition in assay [11] is 1.44% (inactive). Further, in [12], the red/green cell ratio (normalised) was 0.94 (inactive). Further, the normalised cell number in [12] (setting [20]) is 1.08; in assay [12] (setting [21]), 1.02. For the same molecule, the results for the fold change in assay [18] (setting [22]) and in assay [18] (setting [23]) were 0.858 (inactive) and 2.33, respectively. Moreover, the figures for the cell count in assay [18] (setting [24]) and in [18] (setting [25]) were 12000 and 13900, respectively. Further, in assay [14], the remaining NAD is 10 nM (inactive). Further, the luciferase signal in [15] is 48 AU (inactive).
For `CN1CC(=O)N=C1N`, the inhibition in [2] is -27.2%; in assay [11] it was 10.8% (inactive). Moreover, in [3], the score stood at 1.33. The molecule also showed a rescue above control in assay [4] of -3.62. Moreover, the cytochrome c release ratio in assay [5] came to 0.51. In addition, the inhibition of aggregation in assay [6] was determined as 97.4%. In addition, in assay [7], the glutamate uptake change stood at 32%. This molecule came in with an inclusion score in [8] of 2. In assay [9], the aggregation suppression score was 1.7. Further, in assay [12], the red/green cell ratio (normalised) was 1.04 (inactive). The normalised cell number in assay [12] (setting [20]) was 0.96; in assay [12] (setting [21]), 1. Further, the remaining NAD in assay [14] is 10 nM (inactive). For the same molecule, the luciferase signal in [15] is 68 AU (inactive).
Turning to `CC[C@H]1OC(=O)C[C@@H](O)[C@H](C)[C@@H](O[C@@H]2O[C@H](C)[C@@H](O[C@H]3C[C@@](C)(O)[C@@H](O)[C@H](C)O3)[C@H](N(C)C)[C@H]2O)[C@@H](CC=O)C[C@@H](C)C(=O)/C=C/C(C)=C/[C@@H]1CO[C@@H]1O[C@H](C)[C@@H](O)[C@@H](OC)[C@H]1OC`, in assay [17], the parasite load remaining is 131% (inactive) and 58.3% (inactive). Further, the viability in assay [17] was 85.6% and 145%. Further, the inhibition in assay [11] is 1.55% (inactive). Also, the red/green cell ratio (normalised) in assay [12] is 1.03 (inactive). For the same molecule, the normalised cell number in [12] (setting [20]) was found to be 1.05; in assay [12] (setting [21]) it was 1.08. Also, the figures for the fold change in [18] (setting [22]) and in assay [18] (setting [23]) were 0.905 (inactive) and 5.16, respectively. The cell count in [18] (setting [24]) is 12000; in assay [18] (setting [25]) it was 13200. The remaining NAD in assay [14] is 10 nM (inactive). The luciferase signal in assay [15] was 16 AU (inactive).
`COc1cc2ccc(=O)oc2cc1O`: the inhibition in assay [2] was -26.2%; in [11] it was -1.14% (inactive). The molecule also showed a score in assay [3] of 1.15. In assay [4], this molecule displayed a rescue above control of 11.4. Besides, in assay [5], the cytochrome c release ratio was determined as 0.77. In addition, the inhibition of aggregation in assay [6] was 0%. The molecule further registered a normalised LDH release in assay [19] of 0.874. The same molecule yielded a glutamate uptake change in assay [7] of 13.8%. The same molecule gave an inclusion score in [8] of 2. The aggregation suppression score in assay [9] is 1.62. Moreover, in assay [10], the survival is 12.4 (inactive). The parasite load remaining in [17] is 104% (inactive) and 103% (inactive). In assay [17], the viability is 106% and 66.2%. The red/green cell ratio (normalised) in assay [12] was 1.11 (inactive). For the same molecule, the normalised cell number in [12] (setting [20]) turned out to be 0.86; in assay [12] (setting [21]), 0.96. Further, the fold change in assay [18] (setting [22]) was 0.946 (inactive); in assay [18] (setting [23]), 1.18. The results for the cell count in assay [18] (setting [24]) and in assay [18] (setting [25]) were 8620 and 9110, respectively. The luciferase signal in assay [15] was 40 AU (inactive).

As a reminder, the inhibition is the drop in the measured response relative to a control, in per cent. Usually viability stands for a read-out of living cells in per cent, often relative to untreated cells.
